Measurements published in PMC5540273 (PLoS ONE, 2017).

How the values were obtained:
Details in all cases: concentration: 1 μM, replicates: in singlicate; n = 1
KIT-autoinhibited = tested on: KIT-autoinhibited
KIT = tested on: KIT
LATS1 = tested on: LATS1
LATS2 = tested on: LATS2
LCK = tested on: LCK
LIMK1 = tested on: LIMK1
LIMK2 = tested on: LIMK2
LKB1 = tested on: T1, LKB1
T1 construct: gene STK11

LOK = tested on: T2, LOK
T2 construct: gene STK10

LRRK2 = tested on: LRRK2
LTK = tested on: LTK
LYN = tested on: LYN
LZK = tested on: T3, LZK
T3 construct: gene MAP3K13

MAK = tested on: MAK
MAP3K15 = tested on: MAP3K15
MAP3K1 = tested on: MAP3K1
MAP3K2 = tested on: MAP3K2
MAP3K3 = tested on: MAP3K3
MAP3K4 = tested on: MAP3K4
MAP4K2 = tested on: MAP4K2
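Note: KINOMEscan kinase panel screen.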

SMILES	%Inh (KIT-autoinhibited)	%Inh (KIT)	%Inh (LATS1)	%Inh (LATS2)	%Inh (LCK)	%Inh (LIMK1)	%Inh (LIMK2)	%Inh (LKB1)	%Inh (LOK)	%Inh (LRRK2)	%Inh (LTK)	%Inh (LYN)	%Inh (LZK)	%Inh (MAK)	%Inh (MAP3K15)	%Inh (MAP3K1)	%Inh (MAP3K2)	%Inh (MAP3K3)	%Inh (MAP3K4)	%Inh (MAP4K2)
NS(=O)(=O)CCc1cccc(Nc2nccc(-c3c(-c4cccc(NC(=O)c5c(F)cccc5F)c4)nn4ccccc34)n2)c1 [GSK336735]	13%	100%	7%	7%	99.6%	67%	9%	1%	99.4%	0%	39%	97.8%	0%	22%	5%	13%	88%	79%	76%	0%
CC(C)(C)n1cnc2c(N)ncnc21 [SKF-97359]	30%	0%	24%	0%	0%	0%	0%	56%	0%	0%	0%	0%	15%	0%	0%	0%	0%	0%	0%	0%
NS(=O)(=O)c1cccc(-c2ccc3nccc(-c4cccc(S(N)(=O)=O)c4)c3c2)c1 [GW867253]	25%	0%	0%	0%	0%	0%	0%	0%	2%	0%	0%	0%	1%	0%	0%	8%	15%	0%	12%	9%
Cc1cn2c(=O)cc(N3CCOCC3)nc2n1Cc1cccc(Cl)c1Cl [GSK2334006]	0%	39%	0%	0%	46%	0%	6%	0%	0%	30%	7%	4%	0%	9%	2%	18%	6%	0%	0%	0%
CN(C1=C(c2ccccc2)C(=O)NC1=O)c1ccccc1 [SB-334860]	0%	16%	0%	14%	20%	15%	20%	5%	1%	0%	6%	0%	0%	20%	0%	9%	2%	0%	10%	0%
Cc1cccc(Cn2ccn3c(=O)cc(N4CCOCC4)nc23)c1 [GSK2297542]	1%	38%	28%	10%	26%	2%	10%	21%	0%	0%	0%	0%	0%	32%	0%	8%	8%	0%	0%	0%
O=C1NC(=O)C(N2CCc3ccccc32)=C1c1cccc(Cl)c1 [SB-408010]	0%	13%	0%	10%	10%	0%	0%	0%	0%	9%	5%	7%	12%	37%	1%	26%	0%	22%	9%	0%
COc1ccc(CNC(=O)NC2CCN(c3ccnc(Nc4ccc(OC)cc4)n3)C2)cc1 (centres unmarked) [GSK1379727]	0%	16%	6%	0%	8%	0%	0%	15%	0%	0%	0%	0%	0%	7%	0%	0%	0%	0%	10%	0%
COc1cc2c(cc1OC[C@@H](O)CO)ncc1c3ccc(C#N)cc3[nH]c21	48%	63%	0%	41%	0%	0%	0%	0%	20%	93.1%	0%	0%	8%	0%	42%	0%	0%	6%	0%	17%
CN1c2ccc(CNc3ccc(F)cc3)cc2-c2c(cnn2C)S1(=O)=O	15%	0%	0%	0%	7%	0%	0%	8%	0%	0%	0%	3%	0%	3%	0%	0%	11%	25%	12%	0%
